# Sampled rows, rich in hits. Any-hit rate of the full collection: about 1%.
# TSG101-PTAP inh: blocks PTAP/TSG101 interaction to inhibit HIV-1 budding; Q99816; Fluorescence polarization, FITC-PTAP peptide / Tsg101 binding; Potency, µM (series often up to 115 µM), for inactives: at the highest dose activity change, negative = inhibition, most hits filed as inhibitors; 340,000 tested, under 10 active; AID 493005; active = well fitted inhibition curve with a large enough effect in the main read-out, with a control signal flat, not every such curve was filed as active; inconclusive = small, poorly fitted or top-dose-only effect, or effect the other way, or a change in a side signal; inactive = no such curve, though single readings can be large or run the other way; also: potency is read from the fitted curve at half-maximal effect; % of control where 0% means no effect
#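 Steps: Tsg101 binding domain dispensed (10 uM final), compounds pinned in DMSO, FITC-labeled PTAP-motif peptide added (50 nM final); after 20 min binding at room temperature, polarization measured.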
# KCNH2 WT inh: inhibitors of human wildtype KCNH2 potassium channel | U2OS, BacMam KCNH2, thallium flux FluxOr; stronger effect = lower value | Q12809 | AID 720551 | activity change, % at 1.84 µM | 0.37% of 340,000 active;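 active = maximum activity change below -70%; inconclusive = maximum activity change between -70% and -50%; inactive = maximum activity change above -50%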; also: % is scaled to controls: 0 for no effect and ±100 for the full control effect
# Target sequence (Q12809 whole entry, looked up): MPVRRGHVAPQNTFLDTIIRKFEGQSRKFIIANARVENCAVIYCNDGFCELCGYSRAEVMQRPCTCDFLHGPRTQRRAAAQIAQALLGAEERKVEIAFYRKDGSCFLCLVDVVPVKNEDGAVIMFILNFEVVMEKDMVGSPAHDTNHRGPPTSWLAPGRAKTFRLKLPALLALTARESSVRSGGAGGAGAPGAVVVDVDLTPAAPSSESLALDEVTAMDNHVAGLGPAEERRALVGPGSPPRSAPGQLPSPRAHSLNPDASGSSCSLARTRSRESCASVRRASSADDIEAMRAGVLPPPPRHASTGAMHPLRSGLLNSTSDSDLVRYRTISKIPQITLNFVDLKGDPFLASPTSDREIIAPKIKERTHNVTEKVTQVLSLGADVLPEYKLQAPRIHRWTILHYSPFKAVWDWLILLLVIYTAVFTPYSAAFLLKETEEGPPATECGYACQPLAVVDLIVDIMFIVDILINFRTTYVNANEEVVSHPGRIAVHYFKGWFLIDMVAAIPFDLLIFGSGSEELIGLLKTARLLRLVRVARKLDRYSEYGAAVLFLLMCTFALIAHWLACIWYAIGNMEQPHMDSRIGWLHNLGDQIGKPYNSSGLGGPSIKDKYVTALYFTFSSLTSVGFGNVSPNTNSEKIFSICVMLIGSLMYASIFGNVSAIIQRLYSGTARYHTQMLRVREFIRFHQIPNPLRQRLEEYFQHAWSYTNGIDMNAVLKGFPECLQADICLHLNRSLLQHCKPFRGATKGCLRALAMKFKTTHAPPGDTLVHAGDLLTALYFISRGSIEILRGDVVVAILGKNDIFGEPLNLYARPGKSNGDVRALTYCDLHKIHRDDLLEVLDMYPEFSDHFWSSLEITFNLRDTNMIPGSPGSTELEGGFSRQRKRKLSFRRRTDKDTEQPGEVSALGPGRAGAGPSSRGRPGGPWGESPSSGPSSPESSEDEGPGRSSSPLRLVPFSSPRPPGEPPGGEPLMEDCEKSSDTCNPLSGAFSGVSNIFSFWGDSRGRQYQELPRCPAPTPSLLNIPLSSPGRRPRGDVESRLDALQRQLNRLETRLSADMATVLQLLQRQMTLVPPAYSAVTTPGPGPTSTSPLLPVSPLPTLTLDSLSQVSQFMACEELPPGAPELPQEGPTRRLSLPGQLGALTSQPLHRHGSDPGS
#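 U2OS cells transduced with wild-type KCNH2 virus are loaded with FluxOr dye for 45 min, and thallium flux is measured in kinetic reads before and after stimulation buffer. Rate constants are normalized to DMSO controls.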
# Glioma ERSR ind: inducers of ER stress response in human glioma cells; U87-MG GRP78 promoter luciferase reporter, 16 h; Potency, µM, without a hit: top-dose activation, most hits filed as activators; 0.02% of 420,000 active; AID 602332; active = well fitted activation curve with a large enough effect; inconclusive = small, poorly fitted or top-dose-only effect; inactive = no such curve, though single readings can be large or run the other way; also: potency is read from the fitted curve at half-maximal effect; series mostly up to about 76 µM; % of control where 0% means no effect; nearly all actives have a fitted effect of over 35% in size
#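 Stably transfected U87-MG glioma cells carrying a GRP78-based luciferase sensor; 16 h compound incubation. Luminescence end-point read 10 min after Bright-Glo addition at room temperature.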
# TRPML1 inh: inhibitors of human TRPML1 channel. AID 624415. 0.02% of 390,000 active. TRPML1-inducible cells, Ca2+ dye fluorescence, FDSS; stronger effect = lower value; inhibition of EC80 agonist-evoked calcium signal. Q9GZU1. activity change, negative = inhibition, % (concentration not given with the values); in the data active = activity change below about -50%; inconclusive = between about -30% and that limit;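 also: stimulus is agonist 54-4 at its EC80 concentration; % is scaled to controls: 0 for no effect and ±100 for the full control effect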
#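 Calcium fluorescence in TRPML1-DL cells induced overnight with Tet: a 110 s read after compound pin addition, then a 110 s antagonist read after challenge with 54-4 at 4 uM final (EC80).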
# TRPML1 agonist: agonists of human TRPML1 channel | Q9GZU1 | TRPML1-expressing cells, Ca2+ dye fluorescence, FDSS | activation, % (no concentration beside the values) | 0.12% of 410,000 active | AID 624414; in the data active = activation above about 50%; inconclusive = mostly about 30% to 49%; also: 0% is about no effect
#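 Kinetic FDSS Ca2+ read in Tet-induced TRPML1-DL cells (ABD Ca8 dye plus quencher, 45-90 min RT loading): baseline, then compound, then 110 s agonist window; EC80 agonist 54-4 at 4uM final added afterwards for a 110 s antagonist window.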
# KCNH2 3.1 inh: KCNH2 3.1 (human) potassium channel inhibition; activity change, % (tested at about 1.8 µM); 0.95% of 340,000 active; AID 720553; U2OS KCNH2 3.1, thallium flux FluxOr; stronger effect = lower value;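 active = maximum activity change below -70%; inconclusive = maximum activity change from -70% to -50%; inactive = maximum activity change above -50%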;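 also: thallium influx rate constant from kinetic fluorescence after stimulation buffer; % is scaled to controls: 0 for no effect and ±100 for the full control effect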
#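 Thallium flux read-out: FluxOr dye with Red40 quencher in HBSS/HEPES, 45 min at RT. Rate constants from kinetic reads were normalized to positive and negative DMSO controls. Cells: U2OS virally expressing the 3.1 isoform.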
# The depositor's hits bear a star; ? = inconclusive; . = no result given.
SMILES,TSG101-PTAP inh,KCNH2 WT inh,Glioma ERSR ind,TRPML1 inh,TRPML1 agonist,KCNH2 3.1 inh
COc1ccccc1C(=O)NNC(=S)NC(=O)c1sc2ccccc2c1Cl,0%,-8,12%,-11,?,7
Cc1ccc(-n2c(SCC(=O)Nc3ccc4cn[nH]c4c3)nnc2-c2ccco2)cc1,-1%,-10,-3%,5,3,-112*
O=C(c1ccc(Br)cc1)N1CCC2(CC1)NCCc1[nH]cnc12,-2%,?,-7%,23,-1,-87*
CCCCCNC(=O)c1c[nH]c2ccc(S(=O)(=O)N3CCC(C)CC3)cc2c1=O,.,.,-3%,-50*,1,.
Clc1ccc(/C(Cc2nc3ccccc3[nH]2)=N\Nc2ccccc2)cc1,2%,0,2%,43,1,-102*
Cc1cccc(-c2ccc3c(c2)C2CC3CCN2Cc2ccc3c(c2)OCO3)c1 (stereo not drawn),-4%,-13,-1%,7,2,-76*
Cc1c(C(=O)N2CCCC(c3ccccc3)C2)sc2ncnc(NCCc3ccccn3)c12 (stereo not drawn),.,.,1%,.,.,.
COc1ccc(CN(CCc2ccccc2)Cc2ccccc2)cc1OC,1%,-23,-2%,53,1,-82*
COc1ccc(Nc2cc3n(c(=O)n2)CCc2cc(OC)c(OC)cc2-3)cc1,-1%,1,0%,-1,-2,1
COc1cccc(C2(CC(=O)N3CCC(c4nc5ccc(F)cc5[nH]4)CC3)CC(=O)N(C)C2=O)c1 (stereo not drawn),.,.,-6%,.,.,.
O=[N+]([O-])c1cccc(OCCN2CCC(Cc3ccccc3)CC2)c1,-1%,5,-3%,4,0,-70*
O=C1Nc2ccccc2CCC1Sc1nnc(-c2ccc(Cl)cc2)s1 (stereo not drawn),-3%,6,-3%,1,-1,-72*
Cc1csc2c(=O)sc(NC(=O)c3ccc(F)cc3)nc12,-1%,-5,-2%,2,0,17
Cc1cccc(NC(=O)C23CCC(C)(C(=O)O2)C3(C)C)c1 (stereo not drawn),-2%,-9,1%,-6,7,4
CN1C(C(=O)NCc2ccc(OC(F)(F)F)cc2)CC2Cn3c(nc4ccccc43)C21 (stereo not drawn),-3%,9,-3%,-3,-1,-18
CCC[N+](C)(C)c1ccc(/C=C/c2ccncc2)cc1,.,.,-2%,.,17,.
CCOC(=O)C1(CCOc2ccccc2)CCN(Cc2ccc(OC)cc2)CC1,0%,-98*,-1%,3,2,-120*
CC(C)C[C@H]1CN=C(N(C)C)N1CCc1cccc(F)c1,0%,9,-6%,-17,0,-107*
COc1ccc(C(=O)Nc2ccc(C(=O)Nc3nccs3)cc2)cc1[N+](=O)[O-],-8%,-93*,-3%,3,1,?
CC(C)(C)c1ccccc1NC(=O)CN1C(=O)NC2(CCCCCC2)C1=O,-3%,-170*,-5%,13,0,2
C#CCOCCOCCOCCNc1nc(N2CCN(C(=O)Cn3cc(CCO)nn3)CC2)nc(N2CCN(C(=O)[C@H](CCCCN)n3cc(CC(C)O)nn3)CC2)n1 (stereo partly drawn),-1%,-2,-5%,6,1,11
O=C(c1ccccc1F)N1CCN(c2ccc([N+](=O)[O-])c3cccnc23)CC1,1%,-243*,-3%,4,0,-3
COc1ccc(F)cc1C(=O)C1CCCN(Cc2cccn2-c2ccccn2)C1 (stereo not drawn),0%,-71*,-4%,50,1,-86*

# Source: PubChem BioAssay
